Assay results as given in the supplement of paper PMC10849652.
The full data set covers some 7,900 targets. This sample favours those with a hit. About 0.6% of all pairs of compound and target were hits.

What was measured:
Assay in all cases: log2 fold change, soluble protein after heating vs DMSO (PISA); higher = thermal stabilisation; K562 cells, 10 uM, 30 min; active = over 0.2 and 3.5 SD of the protein, either way, in both replicates (recomputed)
sotrastaurin = compound: CN1CCN(c2nc(C3=C(c4c[nH]c5ccccc45)C(=O)NC3=O)c3ccccc3n2)CC1 [sotrastaurin]
Method in brief: (§1)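 Soluble protein was defined as the supernatant after 21,000xg for 90 min. It came from K562 cells at 2×10^6 cells/mL given 10 μM compound for 30 min, heated in aliquots for 3 min across 48°C-58°C, pooled, and extracted in PBS with 0.5% NP-40 at 4°C, and was quantified by TMTpro 16plex LC-MS/MS with equalised channel sums. Thermal stability against control samples, from duplicates, is reported as log2 fold change.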

[1] = compound: CNC(=O)C1=CC=CC=C1NC2=NC(=NC=C2Cl)NC3=C(C=C(C=C3)N4CCOCC4)OC
Method in brief: as §1

rucaparib = compound: CNCc1ccc(-c2[nH]c3cc(F)cc4c3c2CCNC4=O)cc1 [rucaparib]
Method in brief: as §1

encorafenib = compound: COC(=O)N[C@@H](C)CNc1nccc(-c2cn(C(C)C)nc2-c2cc(Cl)cc(NS(C)(=O)=O)c2F)n1 [encorafenib]
Method in brief: as §1

saracatinib = compound: CN1CCN(CCOc2cc(OC3CCOCC3)c3c(Nc4c(Cl)ccc5c4OCO5)ncnc3c2)CC1 [saracatinib]
Method in brief: as §1

alvocidib = compound: CN1CC[C@H](c2c(O)cc(O)c3c(=O)cc(-c4ccccc4Cl)oc23)[C@H](O)C1 [alvocidib]
Method in brief: as §1

Tubastatin A = compound: CN1CCc2c(c3ccccc3n2Cc2ccc(C(=O)NO)cc2)C1 [Tubastatin A]
Method in brief: as §1

[2] = compound: CNc1nc(-c2ccc3c(N)n[nH]c3c2)cc(N2C[C@@H](C(=O)NC3CCCCC3)CC[C@H]2C)n1
Method in brief: as §1

Measured: log2 fold change

MAP4 isoform 5 (UniProt P27816)
Sequence of UniProt P27816 (P27816 whole entry, looked up): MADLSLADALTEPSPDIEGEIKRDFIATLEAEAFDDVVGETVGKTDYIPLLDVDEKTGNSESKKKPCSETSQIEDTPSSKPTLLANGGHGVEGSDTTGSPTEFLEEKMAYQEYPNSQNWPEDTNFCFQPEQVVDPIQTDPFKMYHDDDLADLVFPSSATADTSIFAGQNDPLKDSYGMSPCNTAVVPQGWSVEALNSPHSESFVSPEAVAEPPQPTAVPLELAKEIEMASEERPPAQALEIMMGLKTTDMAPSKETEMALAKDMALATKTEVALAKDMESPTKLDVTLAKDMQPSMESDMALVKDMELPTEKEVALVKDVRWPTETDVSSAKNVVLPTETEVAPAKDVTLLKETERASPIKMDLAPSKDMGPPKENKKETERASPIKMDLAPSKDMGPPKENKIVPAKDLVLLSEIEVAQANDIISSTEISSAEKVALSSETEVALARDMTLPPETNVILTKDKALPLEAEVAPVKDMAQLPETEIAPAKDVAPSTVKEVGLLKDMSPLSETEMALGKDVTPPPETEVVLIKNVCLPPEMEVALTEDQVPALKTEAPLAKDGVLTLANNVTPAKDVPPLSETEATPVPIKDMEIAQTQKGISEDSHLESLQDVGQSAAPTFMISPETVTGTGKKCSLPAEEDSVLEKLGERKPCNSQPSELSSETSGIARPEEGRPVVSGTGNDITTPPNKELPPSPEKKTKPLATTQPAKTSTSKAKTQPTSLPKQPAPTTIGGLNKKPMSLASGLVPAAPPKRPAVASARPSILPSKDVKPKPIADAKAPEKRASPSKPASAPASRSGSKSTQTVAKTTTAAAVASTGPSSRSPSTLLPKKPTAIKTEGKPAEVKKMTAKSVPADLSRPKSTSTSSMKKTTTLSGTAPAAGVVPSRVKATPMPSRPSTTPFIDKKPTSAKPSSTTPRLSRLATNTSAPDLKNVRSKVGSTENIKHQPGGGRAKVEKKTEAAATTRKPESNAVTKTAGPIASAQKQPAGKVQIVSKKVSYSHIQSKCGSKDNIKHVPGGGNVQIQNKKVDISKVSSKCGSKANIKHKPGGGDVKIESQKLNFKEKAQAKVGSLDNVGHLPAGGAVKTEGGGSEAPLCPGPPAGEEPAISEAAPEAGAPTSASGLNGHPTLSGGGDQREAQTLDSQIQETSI
inactive: sotrastaurin -0.16 | [1] 0.13 | rucaparib 0.046 | encorafenib 0.094

KIF21A (UniProt H0YI78)
inactive: [1] -0.012

LEPROT (UniProt O15243)
Sequence of UniProt O15243 (O15243 whole entry, looked up): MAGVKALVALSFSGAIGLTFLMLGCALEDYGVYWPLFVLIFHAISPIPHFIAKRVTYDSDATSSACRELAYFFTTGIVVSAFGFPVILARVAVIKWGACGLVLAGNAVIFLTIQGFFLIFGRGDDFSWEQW
inactive: saracatinib -0.261 | alvocidib 0.071 | Tubastatin A -0.133 | [1] 0.087 | rucaparib 0.028 | [2] -0.25 | encorafenib -0.077

MARCHF3 (UniProt Q86UD3)
Sequence of UniProt Q86UD3 (Q86UD3 whole entry, looked up): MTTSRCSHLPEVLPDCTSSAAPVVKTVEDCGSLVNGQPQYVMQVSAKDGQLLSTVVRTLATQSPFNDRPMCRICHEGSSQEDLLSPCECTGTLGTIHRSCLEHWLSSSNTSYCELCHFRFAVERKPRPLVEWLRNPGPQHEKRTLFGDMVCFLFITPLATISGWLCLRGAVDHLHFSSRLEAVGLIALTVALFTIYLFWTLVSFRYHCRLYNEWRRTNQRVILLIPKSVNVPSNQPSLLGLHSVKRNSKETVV
inactive: sotrastaurin -0.055 | rucaparib 0 | encorafenib 0.097

ILF3 (UniProt Q12906)
Sequence of UniProt Q12906 (Q12906 whole entry, looked up): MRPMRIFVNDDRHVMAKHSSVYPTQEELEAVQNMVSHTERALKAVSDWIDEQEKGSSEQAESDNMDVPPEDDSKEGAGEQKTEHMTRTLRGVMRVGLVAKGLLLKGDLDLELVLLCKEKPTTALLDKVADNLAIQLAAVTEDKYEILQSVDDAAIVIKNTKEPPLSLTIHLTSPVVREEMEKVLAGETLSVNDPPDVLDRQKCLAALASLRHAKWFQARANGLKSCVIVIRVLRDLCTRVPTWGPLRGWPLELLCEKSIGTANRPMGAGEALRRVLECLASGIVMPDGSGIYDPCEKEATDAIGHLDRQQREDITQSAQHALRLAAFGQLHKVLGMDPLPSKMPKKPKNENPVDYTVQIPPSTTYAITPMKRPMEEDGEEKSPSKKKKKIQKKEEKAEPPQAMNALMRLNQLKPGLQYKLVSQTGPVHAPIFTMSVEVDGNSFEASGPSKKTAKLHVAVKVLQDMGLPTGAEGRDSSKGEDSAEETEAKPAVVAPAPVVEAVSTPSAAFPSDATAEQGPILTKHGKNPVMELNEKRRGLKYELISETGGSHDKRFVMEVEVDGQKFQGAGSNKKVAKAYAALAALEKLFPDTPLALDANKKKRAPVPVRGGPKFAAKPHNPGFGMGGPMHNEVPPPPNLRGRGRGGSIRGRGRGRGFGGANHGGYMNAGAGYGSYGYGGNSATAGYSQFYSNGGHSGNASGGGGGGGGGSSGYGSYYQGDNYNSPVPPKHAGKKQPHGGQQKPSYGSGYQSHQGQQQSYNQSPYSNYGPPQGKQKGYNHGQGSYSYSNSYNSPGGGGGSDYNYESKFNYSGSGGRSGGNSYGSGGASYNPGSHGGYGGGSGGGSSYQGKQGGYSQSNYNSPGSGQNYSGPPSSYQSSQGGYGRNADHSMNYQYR
inactive: sotrastaurin 0.009 | rucaparib 0.384 | encorafenib 0.081

LRRFIP1 isoform 4 (UniProt Q32MZ4)
Sequence of UniProt Q32MZ4 (Q32MZ4 whole entry, looked up): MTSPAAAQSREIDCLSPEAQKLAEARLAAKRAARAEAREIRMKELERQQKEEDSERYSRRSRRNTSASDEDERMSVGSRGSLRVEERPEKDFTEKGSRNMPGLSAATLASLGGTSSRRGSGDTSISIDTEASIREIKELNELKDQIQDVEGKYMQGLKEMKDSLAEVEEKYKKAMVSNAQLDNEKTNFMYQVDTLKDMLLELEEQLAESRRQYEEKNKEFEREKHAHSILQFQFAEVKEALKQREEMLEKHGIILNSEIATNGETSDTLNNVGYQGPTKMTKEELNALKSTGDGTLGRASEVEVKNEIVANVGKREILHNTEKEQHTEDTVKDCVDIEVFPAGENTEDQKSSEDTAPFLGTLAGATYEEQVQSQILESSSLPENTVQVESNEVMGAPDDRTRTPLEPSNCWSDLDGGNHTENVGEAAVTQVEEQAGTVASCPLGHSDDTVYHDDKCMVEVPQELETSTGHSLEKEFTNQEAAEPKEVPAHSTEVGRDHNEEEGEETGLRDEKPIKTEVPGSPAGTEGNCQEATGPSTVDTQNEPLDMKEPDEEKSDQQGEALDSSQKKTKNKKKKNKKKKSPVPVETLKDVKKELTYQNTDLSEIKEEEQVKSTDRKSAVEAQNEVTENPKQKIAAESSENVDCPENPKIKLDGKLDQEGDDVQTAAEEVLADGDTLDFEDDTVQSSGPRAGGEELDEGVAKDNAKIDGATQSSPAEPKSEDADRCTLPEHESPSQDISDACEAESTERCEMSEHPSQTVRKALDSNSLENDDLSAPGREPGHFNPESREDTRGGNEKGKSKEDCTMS
inactive: saracatinib 0.008 | alvocidib 0.481 | [1] -0.111 | [2] -0.089

LDLRAP1 (UniProt Q5SW96)
Sequence of UniProt Q5SW96 (Q5SW96 whole entry, looked up): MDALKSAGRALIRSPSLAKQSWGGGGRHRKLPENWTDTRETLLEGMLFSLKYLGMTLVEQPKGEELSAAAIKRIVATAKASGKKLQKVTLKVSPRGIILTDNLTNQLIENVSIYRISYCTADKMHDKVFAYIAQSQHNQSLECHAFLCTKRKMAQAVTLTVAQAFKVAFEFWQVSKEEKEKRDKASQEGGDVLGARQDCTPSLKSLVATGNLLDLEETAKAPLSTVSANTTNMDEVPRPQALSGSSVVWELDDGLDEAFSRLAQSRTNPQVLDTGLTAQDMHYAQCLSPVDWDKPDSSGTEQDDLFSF
inactive: [1] -0.014
